How the values were obtained:
[1] = molecular target: Dual specificity protein kinase TTK (Homo sapiens) (UniProt P33981); conditions: at 0.1 µM
[2] = system: Receptor-type tyrosine-protein kinase FLT3 (Homo sapiens), P36888 [D835Y]; conditions: at 1 µM
[3] = molecular target: Vascular endothelial growth factor receptor 3 (Homo sapiens) (UniProt P35916); conditions: at 0.1 µM
[4] = molecular target: Vascular endothelial growth factor receptor 3 (Homo sapiens) (UniProt P35916); conditions: at 1 µM
[5] = molecular target: Macrophage colony-stimulating factor 1 receptor (Homo sapiens) (UniProt P07333); conditions: at 0.1 µM
[6] = molecular target: Macrophage colony-stimulating factor 1 receptor (Homo sapiens) (UniProt P07333); conditions: at 1 µM
[7] = molecular target: Tyrosine-protein kinase Fyn (Homo sapiens) (UniProt P06241); conditions: at 0.1 µM
[8] = molecular target: Tyrosine-protein kinase Fyn (Homo sapiens) (UniProt P06241); conditions: at 1 µM
[9] = molecular target: Tyrosine-protein kinase HCK (Homo sapiens) (UniProt P08631); conditions: at 0.1 µM
[10] = molecular target: Tyrosine-protein kinase HCK (Homo sapiens) (UniProt P08631); conditions: at 1 µM
[11] = molecular target: Insulin-like growth factor 1 receptor (Homo sapiens) (UniProt P08069); conditions: at 0.1 µM
[12] = molecular target: Insulin-like growth factor 1 receptor (Homo sapiens) (UniProt P08069); conditions: at 1 µM
[13] = molecular target: Insulin receptor (Homo sapiens) (UniProt P06213); conditions: at 0.1 µM
[14] = molecular target: Insulin receptor (Homo sapiens) (UniProt P06213); conditions: at 1 µM
[15] = molecular target: Insulin receptor-related protein (Homo sapiens) (UniProt P14616); conditions: at 0.1 µM
[16] = molecular target: Insulin receptor-related protein (Homo sapiens) (UniProt P14616); conditions: at 1 µM
[17] = molecular target: Tyrosine-protein kinase ITK/TSK (Homo sapiens) (UniProt Q08881); conditions: at 0.1 µM
Sequence of Tyrosine-protein kinase ITK/TSK (Homo sapiens) (Q08881 whole entry): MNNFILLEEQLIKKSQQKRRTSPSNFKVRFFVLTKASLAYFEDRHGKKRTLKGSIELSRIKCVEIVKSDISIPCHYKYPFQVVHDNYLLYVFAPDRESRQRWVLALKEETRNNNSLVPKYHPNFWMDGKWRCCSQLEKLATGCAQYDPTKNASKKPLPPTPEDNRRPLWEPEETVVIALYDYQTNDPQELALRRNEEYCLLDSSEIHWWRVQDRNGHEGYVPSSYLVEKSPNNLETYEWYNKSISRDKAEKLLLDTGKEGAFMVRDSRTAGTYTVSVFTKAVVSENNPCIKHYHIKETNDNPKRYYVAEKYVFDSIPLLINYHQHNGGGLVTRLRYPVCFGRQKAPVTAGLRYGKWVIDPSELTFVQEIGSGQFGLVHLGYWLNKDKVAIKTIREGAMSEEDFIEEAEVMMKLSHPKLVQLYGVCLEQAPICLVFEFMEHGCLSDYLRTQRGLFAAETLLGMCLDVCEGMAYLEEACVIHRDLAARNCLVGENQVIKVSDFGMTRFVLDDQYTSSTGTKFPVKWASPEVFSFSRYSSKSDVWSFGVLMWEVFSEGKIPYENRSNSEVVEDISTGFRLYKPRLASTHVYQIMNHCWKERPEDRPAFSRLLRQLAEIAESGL

[18] = molecular target: Tyrosine-protein kinase ITK/TSK (Homo sapiens) (UniProt Q08881); conditions: at 1 µM
[19] = molecular target: Tyrosine-protein kinase JAK1 (Homo sapiens) (UniProt P23458); conditions: at 0.1 µM
[20] = molecular target: Tyrosine-protein kinase JAK1 (Homo sapiens) (UniProt P23458); conditions: at 1 µM
[21] = molecular target: Tyrosine-protein kinase JAK2 (Homo sapiens) (UniProt O60674); conditions: at 0.1 µM
[22] = molecular target: Tyrosine-protein kinase JAK2 (Homo sapiens) (UniProt O60674); conditions: at 1 µM
[23] = molecular target: Tyrosine-protein kinase JAK3 (Homo sapiens) (UniProt P52333); conditions: at 0.1 µM
Sequence of Tyrosine-protein kinase JAK3 (Homo sapiens) (P52333 whole entry): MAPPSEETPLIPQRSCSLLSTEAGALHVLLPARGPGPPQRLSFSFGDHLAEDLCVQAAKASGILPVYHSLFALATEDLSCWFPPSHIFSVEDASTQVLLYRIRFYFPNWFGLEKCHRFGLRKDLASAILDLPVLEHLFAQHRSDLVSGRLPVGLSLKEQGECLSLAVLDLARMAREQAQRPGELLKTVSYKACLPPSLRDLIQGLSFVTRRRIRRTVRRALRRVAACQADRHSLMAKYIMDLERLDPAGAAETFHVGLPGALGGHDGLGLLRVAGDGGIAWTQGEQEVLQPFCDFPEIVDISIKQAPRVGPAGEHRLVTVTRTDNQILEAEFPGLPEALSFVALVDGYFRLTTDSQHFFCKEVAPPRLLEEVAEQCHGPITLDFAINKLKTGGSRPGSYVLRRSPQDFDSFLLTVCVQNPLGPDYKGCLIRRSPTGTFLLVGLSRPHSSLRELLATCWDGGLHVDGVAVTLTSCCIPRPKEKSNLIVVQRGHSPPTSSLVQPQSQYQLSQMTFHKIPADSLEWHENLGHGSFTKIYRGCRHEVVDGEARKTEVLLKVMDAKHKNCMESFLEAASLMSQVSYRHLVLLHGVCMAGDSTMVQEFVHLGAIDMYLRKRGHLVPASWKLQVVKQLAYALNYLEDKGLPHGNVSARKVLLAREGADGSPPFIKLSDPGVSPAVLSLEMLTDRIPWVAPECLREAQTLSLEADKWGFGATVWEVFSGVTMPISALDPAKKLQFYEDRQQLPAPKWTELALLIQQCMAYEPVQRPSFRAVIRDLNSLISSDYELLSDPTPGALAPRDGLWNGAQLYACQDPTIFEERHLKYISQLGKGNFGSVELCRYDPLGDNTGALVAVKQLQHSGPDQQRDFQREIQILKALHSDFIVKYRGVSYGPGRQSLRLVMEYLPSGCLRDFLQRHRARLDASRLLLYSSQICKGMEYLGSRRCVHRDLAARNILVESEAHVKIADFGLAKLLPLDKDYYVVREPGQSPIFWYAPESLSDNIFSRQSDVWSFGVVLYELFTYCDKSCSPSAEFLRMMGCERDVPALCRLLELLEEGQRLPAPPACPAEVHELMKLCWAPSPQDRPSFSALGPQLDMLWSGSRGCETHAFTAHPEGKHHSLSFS

[24] = molecular target: Tyrosine-protein kinase JAK3 (Homo sapiens) (UniProt P52333); conditions: at 1 µM
[25] = molecular target: Vascular endothelial growth factor receptor 2 (Homo sapiens) (UniProt P35968); conditions: at 0.1 µM
[26] = molecular target: Vascular endothelial growth factor receptor 2 (Homo sapiens) (UniProt P35968); conditions: at 1 µM
[27] = molecular target: Mast/stem cell growth factor receptor Kit (Homo sapiens) (UniProt P10721); conditions: at 0.1 µM
[28] = molecular target: Mast/stem cell growth factor receptor Kit (Homo sapiens) (UniProt P10721); conditions: at 1 µM
[29] = system: Mast/stem cell growth factor receptor Kit (Homo sapiens), P10721 [D816V]; conditions: at 0.1 µM
[30] = system: Mast/stem cell growth factor receptor Kit (Homo sapiens), P10721 [D816V]; conditions: at 1 µM
[31] = system: Mast/stem cell growth factor receptor Kit (Homo sapiens), P10721 [T670I]; conditions: at 0.1 µM
Sequence of Mast/stem cell growth factor receptor Kit (Homo sapiens), P10721 [T670I] (P10721 whole entry T670I): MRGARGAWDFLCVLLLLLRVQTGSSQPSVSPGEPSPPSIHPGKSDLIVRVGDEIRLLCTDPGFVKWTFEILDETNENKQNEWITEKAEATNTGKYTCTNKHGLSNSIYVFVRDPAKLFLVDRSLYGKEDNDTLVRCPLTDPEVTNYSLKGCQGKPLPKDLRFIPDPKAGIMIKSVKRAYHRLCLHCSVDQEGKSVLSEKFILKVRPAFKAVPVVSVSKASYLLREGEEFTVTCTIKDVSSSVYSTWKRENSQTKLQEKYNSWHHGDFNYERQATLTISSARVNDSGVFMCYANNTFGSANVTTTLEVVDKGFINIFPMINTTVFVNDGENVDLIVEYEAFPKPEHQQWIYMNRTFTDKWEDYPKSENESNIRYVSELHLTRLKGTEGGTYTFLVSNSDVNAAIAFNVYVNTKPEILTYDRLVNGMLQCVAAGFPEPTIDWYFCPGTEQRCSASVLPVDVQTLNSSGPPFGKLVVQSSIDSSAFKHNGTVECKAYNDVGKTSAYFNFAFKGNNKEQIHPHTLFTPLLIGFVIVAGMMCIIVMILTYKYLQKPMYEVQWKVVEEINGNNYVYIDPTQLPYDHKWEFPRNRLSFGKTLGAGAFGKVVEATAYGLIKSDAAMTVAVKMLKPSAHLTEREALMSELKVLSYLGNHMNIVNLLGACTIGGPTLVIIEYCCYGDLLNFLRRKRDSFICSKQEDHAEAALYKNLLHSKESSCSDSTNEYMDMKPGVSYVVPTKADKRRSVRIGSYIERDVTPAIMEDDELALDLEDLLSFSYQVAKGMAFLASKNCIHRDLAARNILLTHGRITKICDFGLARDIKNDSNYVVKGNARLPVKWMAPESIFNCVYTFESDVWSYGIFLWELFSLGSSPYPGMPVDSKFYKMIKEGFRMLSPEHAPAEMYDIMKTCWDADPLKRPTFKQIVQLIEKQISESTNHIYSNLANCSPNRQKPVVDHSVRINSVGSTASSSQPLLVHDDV

[32] = system: Mast/stem cell growth factor receptor Kit (Homo sapiens), P10721 [T670I]; conditions: at 1 µM
[33] = system: Mast/stem cell growth factor receptor Kit (Homo sapiens), P10721 [V560G]; conditions: at 0.1 µM
[34] = system: Mast/stem cell growth factor receptor Kit (Homo sapiens), P10721 [V560G]; conditions: at 1 µM
[35] = molecular target: Tyrosine-protein kinase Lck (Homo sapiens) (UniProt P06239); conditions: at 0.1 µM
[36] = molecular target: Tyrosine-protein kinase Lck (Homo sapiens) (UniProt P06239); conditions: at 1 µM
[37] = molecular target: Leukocyte tyrosine kinase receptor (Homo sapiens) (UniProt P29376); conditions: at 0.1 µM
Sequence of Leukocyte tyrosine kinase receptor (Homo sapiens) (P29376 whole entry): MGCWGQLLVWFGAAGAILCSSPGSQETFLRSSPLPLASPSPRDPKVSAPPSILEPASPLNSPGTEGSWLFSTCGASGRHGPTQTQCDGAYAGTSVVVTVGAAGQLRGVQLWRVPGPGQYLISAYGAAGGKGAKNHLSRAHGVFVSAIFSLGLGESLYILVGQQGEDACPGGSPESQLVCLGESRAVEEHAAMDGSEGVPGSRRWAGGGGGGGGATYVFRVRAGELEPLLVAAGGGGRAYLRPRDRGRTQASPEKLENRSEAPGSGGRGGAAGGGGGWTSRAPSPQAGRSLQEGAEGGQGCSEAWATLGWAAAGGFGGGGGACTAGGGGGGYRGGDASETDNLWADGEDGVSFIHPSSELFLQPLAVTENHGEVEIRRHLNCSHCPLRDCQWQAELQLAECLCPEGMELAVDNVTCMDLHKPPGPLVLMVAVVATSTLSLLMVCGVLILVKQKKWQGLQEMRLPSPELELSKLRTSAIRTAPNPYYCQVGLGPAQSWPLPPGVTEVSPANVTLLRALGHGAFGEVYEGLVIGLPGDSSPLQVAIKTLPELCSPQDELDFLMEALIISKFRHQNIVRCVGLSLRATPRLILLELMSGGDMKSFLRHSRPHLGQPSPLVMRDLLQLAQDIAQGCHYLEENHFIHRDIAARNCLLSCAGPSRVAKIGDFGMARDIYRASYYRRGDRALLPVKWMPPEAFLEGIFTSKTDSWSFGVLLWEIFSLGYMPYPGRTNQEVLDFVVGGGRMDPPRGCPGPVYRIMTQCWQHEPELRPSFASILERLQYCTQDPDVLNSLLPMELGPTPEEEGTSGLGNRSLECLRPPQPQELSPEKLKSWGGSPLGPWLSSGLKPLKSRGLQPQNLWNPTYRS

[38] = molecular target: Leukocyte tyrosine kinase receptor (Homo sapiens) (UniProt P29376); conditions: at 1 µM
[39] = molecular target: Tyrosine-protein kinase Lyn (Homo sapiens) (UniProt P07948); conditions: at 0.1 µM
Sequence of Tyrosine-protein kinase Lyn (Homo sapiens) (P07948 2-512 limits assumed): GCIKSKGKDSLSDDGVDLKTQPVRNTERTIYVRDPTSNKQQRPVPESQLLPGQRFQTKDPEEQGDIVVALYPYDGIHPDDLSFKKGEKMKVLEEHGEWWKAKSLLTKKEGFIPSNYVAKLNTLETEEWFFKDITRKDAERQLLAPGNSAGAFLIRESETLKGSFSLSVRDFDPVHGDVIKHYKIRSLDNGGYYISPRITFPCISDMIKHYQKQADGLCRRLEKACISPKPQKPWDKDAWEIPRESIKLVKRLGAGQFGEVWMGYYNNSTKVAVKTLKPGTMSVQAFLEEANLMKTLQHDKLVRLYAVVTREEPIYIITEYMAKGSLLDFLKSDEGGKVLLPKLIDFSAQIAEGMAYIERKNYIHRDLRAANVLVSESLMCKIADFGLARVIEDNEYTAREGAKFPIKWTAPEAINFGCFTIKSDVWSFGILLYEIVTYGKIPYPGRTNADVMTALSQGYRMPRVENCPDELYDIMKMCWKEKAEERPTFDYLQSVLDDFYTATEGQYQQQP

[40] = molecular target: Tyrosine-protein kinase Lyn (Homo sapiens) (UniProt P07948); conditions: at 1 µM
[41] = molecular target: Tyrosine-protein kinase Lyn (Homo sapiens) (UniProt P07948); conditions: at 0.1 µM; remark: listed apart in the source
[42] = molecular target: Tyrosine-protein kinase Lyn (Homo sapiens) (UniProt P07948); conditions: at 1 µM; remark: listed apart in the source
[43] = molecular target: Tyrosine-protein kinase Mer (Homo sapiens) (UniProt Q12866); conditions: at 0.1 µM
Sequence of Tyrosine-protein kinase Mer (Homo sapiens) (Q12866 whole entry): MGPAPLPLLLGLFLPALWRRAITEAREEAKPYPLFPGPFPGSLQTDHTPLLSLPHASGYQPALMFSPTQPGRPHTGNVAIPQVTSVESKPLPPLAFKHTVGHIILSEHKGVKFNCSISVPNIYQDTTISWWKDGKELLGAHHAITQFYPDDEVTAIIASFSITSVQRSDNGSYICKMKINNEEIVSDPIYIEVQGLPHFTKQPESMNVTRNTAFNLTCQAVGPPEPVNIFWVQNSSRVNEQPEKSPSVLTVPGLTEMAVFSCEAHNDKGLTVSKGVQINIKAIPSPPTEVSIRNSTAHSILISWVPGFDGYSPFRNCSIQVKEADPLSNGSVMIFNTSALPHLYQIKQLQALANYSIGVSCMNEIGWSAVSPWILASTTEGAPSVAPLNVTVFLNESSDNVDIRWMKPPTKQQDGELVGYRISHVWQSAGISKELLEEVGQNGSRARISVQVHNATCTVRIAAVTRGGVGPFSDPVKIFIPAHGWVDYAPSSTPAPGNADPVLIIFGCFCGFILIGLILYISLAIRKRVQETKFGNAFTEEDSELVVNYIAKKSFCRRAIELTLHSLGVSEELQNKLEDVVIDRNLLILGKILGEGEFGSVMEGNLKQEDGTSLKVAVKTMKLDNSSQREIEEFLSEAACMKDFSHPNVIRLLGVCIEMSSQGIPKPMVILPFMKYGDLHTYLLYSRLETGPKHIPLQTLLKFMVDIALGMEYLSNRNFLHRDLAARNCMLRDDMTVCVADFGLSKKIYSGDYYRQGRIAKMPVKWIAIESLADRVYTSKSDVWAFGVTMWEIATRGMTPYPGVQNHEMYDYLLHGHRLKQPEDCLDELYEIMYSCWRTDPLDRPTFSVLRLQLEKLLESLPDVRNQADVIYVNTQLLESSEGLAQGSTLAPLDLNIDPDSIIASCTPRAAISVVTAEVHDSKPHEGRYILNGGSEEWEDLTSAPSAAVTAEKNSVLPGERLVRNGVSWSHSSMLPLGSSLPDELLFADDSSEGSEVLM

[44] = molecular target: Tyrosine-protein kinase Mer (Homo sapiens) (UniProt Q12866); conditions: at 1 µM
[45] = molecular target: Hepatocyte growth factor receptor (Homo sapiens) (UniProt P08581); conditions: at 0.1 µM
[46] = molecular target: Hepatocyte growth factor receptor (Homo sapiens) (UniProt P08581); conditions: at 1 µM
[47] = molecular target: Muscle, skeletal receptor tyrosine-protein kinase (Homo sapiens) (UniProt O15146); conditions: at 0.1 µM
[48] = molecular target: Muscle, skeletal receptor tyrosine-protein kinase (Homo sapiens) (UniProt O15146); conditions: at 1 µM
[49] = molecular target: Platelet-derived growth factor receptor alpha (Homo sapiens) (UniProt P16234); conditions: at 0.1 µM
[50] = molecular target: Platelet-derived growth factor receptor alpha (Homo sapiens) (UniProt P16234); conditions: at 1 µM
[51] = system: Platelet-derived growth factor receptor alpha (Homo sapiens), P16234 [D842V]; conditions: at 0.1 µM
[52] = system: Platelet-derived growth factor receptor alpha (Homo sapiens), P16234 [D842V]; conditions: at 1 µM
[53] = system: Platelet-derived growth factor receptor alpha (Homo sapiens), P16234 [T674I]; conditions: at 0.1 µM
[54] = system: Platelet-derived growth factor receptor alpha (Homo sapiens), P16234 [T674I]; conditions: at 1 µM
[55] = system: Platelet-derived growth factor receptor alpha (Homo sapiens), P16234 [V561D]; conditions: at 0.1 µM
[56] = system: Platelet-derived growth factor receptor alpha (Homo sapiens), P16234 [V561D]; conditions: at 1 µM

## CNC(=O)Oc1cc(C)c(/C=C/c2cncc(C(=O)NC)c2)c(C)c1
[1]
  inhibition: 3.53%
[2]
  inhibition: -6.68%
[3]
  inhibition: 2.38%
[4]
  inhibition: 3.06%
[5]
  inhibition: 4.08%
[6]
  inhibition: 28.3%
[7]
  inhibition: 4.17%
[8]
  inhibition: 32.4%
[9]
  inhibition: 14.3%
[10]
  inhibition: 51.1%
[11]
  inhibition: 6.27%
[12]
  inhibition: 6.14%
[13]
  inhibition: 3.13%
[14]
  inhibition: 3.08%
[15]
  inhibition: 3.12%
[16]
  inhibition: 2.02%
[17]
  inhibition: 0.99%
[18]
  inhibition: 1.69%
[19]
  inhibition: 3.98%
[20]
  inhibition: -1.5%
[21]
  inhibition: 1.67%
[22]
  inhibition: 1.34%
[23]
  inhibition: 0.21%
[24]
  inhibition: -1.11%
[25]
  inhibition: -0.28%
[26]
  inhibition: 4.06%
[27]
  inhibition: 12.7%
[28]
  inhibition: 63.5%
[29]
  inhibition: 4.33%
[30]
  inhibition: -0.14%
[31]
  inhibition: 1.64%
[32]
  inhibition: -1.04%
[33]
  inhibition: 2.06%
[34]
  inhibition: 14.4%
[35]
  inhibition: 6.81%
[36]
  inhibition: 41%
[37]
  inhibition: 3.84%
[38]
  inhibition: 5.56%
[39]
  inhibition: 13.7%
[40]
  inhibition: 57.1%
[41]
  inhibition: 9.47%
[42]
  inhibition: 52.3%
[43]
  inhibition: 1.05%
[44]
  inhibition: 0.84%
[45]
  inhibition: -2.86%
[46]
  inhibition: -0.63%
[47]
  inhibition: 1.43%
[48]
  inhibition: 4.49%
[49]
  inhibition: 12.5%
[50]
  inhibition: 42.2%
[51]
  inhibition: 2.6%
[52]
  inhibition: 13.1%
[53]
  inhibition: 3.98%
[54]
  inhibition: 4.15%
[55]
  inhibition: 13.5%
[56]
  inhibition: 52.3%

Source: ChEMBL document CHEMBL1961873, “Compounds: GSK PKIS; Assays: Nanosyn kinase panel” (2012)
